This is an account of results in ChEMBL document CHEMBL1961873, “Compounds: GSK PKIS; Assays: Nanosyn kinase panel” (2012).

Each structure is given as a SMILES string.

Assay [1] has as its target T1, Ephrin type-B receptor 2 (Homo sapiens) (UniProt P29323).
T1 sequence (whole entry): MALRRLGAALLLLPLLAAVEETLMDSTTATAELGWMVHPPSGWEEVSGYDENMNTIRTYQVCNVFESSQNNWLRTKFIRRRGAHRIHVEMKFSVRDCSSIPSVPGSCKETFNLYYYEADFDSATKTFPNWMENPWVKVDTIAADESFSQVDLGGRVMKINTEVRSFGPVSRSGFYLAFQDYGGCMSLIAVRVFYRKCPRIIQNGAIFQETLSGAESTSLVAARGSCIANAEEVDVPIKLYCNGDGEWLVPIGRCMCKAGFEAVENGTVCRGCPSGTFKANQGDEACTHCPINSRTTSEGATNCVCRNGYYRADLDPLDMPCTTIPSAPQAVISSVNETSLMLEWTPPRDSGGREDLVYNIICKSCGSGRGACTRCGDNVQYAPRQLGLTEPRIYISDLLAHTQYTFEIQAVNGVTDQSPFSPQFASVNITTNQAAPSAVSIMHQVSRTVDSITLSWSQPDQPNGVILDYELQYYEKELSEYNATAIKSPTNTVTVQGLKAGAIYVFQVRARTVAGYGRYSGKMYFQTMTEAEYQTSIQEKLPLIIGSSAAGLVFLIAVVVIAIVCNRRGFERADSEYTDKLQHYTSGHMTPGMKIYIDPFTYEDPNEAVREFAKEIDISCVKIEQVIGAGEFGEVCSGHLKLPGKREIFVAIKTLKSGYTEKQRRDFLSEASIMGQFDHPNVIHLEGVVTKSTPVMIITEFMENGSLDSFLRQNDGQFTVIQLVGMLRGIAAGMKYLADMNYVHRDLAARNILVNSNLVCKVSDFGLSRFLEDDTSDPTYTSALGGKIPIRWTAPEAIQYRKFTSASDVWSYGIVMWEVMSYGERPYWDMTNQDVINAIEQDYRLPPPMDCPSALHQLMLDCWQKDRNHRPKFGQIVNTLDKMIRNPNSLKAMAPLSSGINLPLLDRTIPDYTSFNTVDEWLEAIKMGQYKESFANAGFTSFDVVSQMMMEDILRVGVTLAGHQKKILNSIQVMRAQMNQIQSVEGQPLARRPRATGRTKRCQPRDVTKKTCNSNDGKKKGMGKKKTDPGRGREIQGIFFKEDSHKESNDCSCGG
Conditions: at 1 µM.

For assay [2], the target named is T2, Ephrin type-B receptor 3 (Homo sapiens) (UniProt P54753).
T2 sequence (whole entry): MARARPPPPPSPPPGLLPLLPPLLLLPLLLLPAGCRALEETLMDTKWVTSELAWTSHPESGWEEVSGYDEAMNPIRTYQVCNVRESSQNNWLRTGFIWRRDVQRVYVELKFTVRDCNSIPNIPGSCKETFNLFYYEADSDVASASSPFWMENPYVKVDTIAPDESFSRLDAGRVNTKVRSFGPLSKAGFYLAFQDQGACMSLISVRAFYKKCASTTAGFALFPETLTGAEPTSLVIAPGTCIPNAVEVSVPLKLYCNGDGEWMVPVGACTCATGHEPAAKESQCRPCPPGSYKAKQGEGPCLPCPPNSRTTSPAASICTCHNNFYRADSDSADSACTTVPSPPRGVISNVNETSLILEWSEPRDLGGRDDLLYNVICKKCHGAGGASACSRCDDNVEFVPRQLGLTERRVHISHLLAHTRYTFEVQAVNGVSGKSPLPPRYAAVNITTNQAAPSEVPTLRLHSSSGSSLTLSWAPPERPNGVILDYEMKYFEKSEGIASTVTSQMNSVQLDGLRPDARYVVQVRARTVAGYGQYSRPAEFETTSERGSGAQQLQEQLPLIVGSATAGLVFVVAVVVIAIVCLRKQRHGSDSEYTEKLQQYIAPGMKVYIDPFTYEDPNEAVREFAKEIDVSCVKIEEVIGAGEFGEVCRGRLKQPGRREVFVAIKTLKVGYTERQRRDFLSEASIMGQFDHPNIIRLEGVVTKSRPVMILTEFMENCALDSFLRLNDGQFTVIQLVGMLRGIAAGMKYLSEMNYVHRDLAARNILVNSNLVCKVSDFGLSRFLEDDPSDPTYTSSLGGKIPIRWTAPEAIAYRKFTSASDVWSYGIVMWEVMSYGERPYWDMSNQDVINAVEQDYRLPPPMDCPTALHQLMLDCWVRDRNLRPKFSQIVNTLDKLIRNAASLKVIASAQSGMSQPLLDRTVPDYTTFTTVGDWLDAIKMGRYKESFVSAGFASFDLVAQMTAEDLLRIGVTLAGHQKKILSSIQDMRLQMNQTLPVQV
The conditions noted are these: at 0.1 µM.

Assay [3] deals with T2, Ephrin type-B receptor 3 (Homo sapiens). Conditions: at 1 µM.
Assay [4] concerns the target T3, Ephrin type-B receptor 4 (Homo sapiens) (UniProt P54760).
T3 sequence (whole entry): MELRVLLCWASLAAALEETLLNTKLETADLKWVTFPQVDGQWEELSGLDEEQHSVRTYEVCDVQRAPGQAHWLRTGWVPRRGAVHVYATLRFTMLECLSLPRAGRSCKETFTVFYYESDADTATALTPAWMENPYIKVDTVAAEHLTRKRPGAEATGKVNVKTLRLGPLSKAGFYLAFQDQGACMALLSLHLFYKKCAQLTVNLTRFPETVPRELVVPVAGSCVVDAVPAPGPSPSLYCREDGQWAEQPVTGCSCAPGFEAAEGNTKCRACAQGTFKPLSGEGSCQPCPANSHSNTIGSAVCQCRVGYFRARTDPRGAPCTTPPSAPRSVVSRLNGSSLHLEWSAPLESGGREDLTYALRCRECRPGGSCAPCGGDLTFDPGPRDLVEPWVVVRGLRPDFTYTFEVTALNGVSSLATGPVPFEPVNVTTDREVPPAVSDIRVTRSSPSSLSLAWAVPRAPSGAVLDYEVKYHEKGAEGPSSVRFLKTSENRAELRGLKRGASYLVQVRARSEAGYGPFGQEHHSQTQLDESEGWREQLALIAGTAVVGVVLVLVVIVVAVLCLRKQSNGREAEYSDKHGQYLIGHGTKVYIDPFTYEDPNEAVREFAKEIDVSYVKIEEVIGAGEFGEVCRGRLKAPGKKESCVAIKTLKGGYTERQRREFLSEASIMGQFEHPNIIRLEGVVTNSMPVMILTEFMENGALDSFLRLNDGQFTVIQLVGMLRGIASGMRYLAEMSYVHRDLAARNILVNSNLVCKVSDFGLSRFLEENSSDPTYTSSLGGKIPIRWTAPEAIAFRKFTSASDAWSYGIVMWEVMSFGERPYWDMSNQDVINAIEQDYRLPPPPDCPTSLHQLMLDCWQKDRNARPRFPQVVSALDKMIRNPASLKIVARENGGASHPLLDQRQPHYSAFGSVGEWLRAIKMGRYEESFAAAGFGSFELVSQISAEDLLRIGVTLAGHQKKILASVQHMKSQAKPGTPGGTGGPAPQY
The conditions noted are these: at 0.1 µM.

In assay [5] the target is T3, Ephrin type-B receptor 4 (Homo sapiens). The conditions noted are these: at 1 µM.
Assay [6] concerns the target Receptor tyrosine-protein kinase erbB-2 (Homo sapiens) (UniProt P04626). Conditions: at 0.1 µM.
Assay [7] shares this target. Conditions: at 1 µM.
Assay [8] has as its target Receptor tyrosine-protein kinase erbB-4 (Homo sapiens) (UniProt Q15303). Conditions: at 0.1 µM.
Assay [9] has the same target. The conditions noted are these: at 1 µM.
The target in assay [10] is Tyrosine-protein kinase Fer (Homo sapiens) (UniProt P16591). Conditions: at 0.1 µM.
The target is the same in assay [11]. The conditions noted are these: at 1 µM.
Assay [12] addresses Tyrosine-protein kinase Fes/Fps (Homo sapiens) (UniProt P07332). Conditions: at 0.1 µM.
The target is the same in assay [13]. The conditions noted are these: at 1 µM.
Assay [14] has as its target Fibroblast growth factor receptor 1 (Homo sapiens) (UniProt P11362). Conditions: at 0.1 µM.
Assay [15] has the same target. Conditions: at 1 µM.
Assay [16] has as its target Fibroblast growth factor receptor 2 (Homo sapiens) (UniProt P21802). Conditions: at 0.1 µM.
For assay [17] the target is unchanged. The conditions noted are these: at 1 µM.
The target in assay [18] is Fibroblast growth factor receptor 3 (Homo sapiens) (UniProt P22607). The conditions noted are these: at 0.1 µM.
Assay [19] has the same target. The conditions noted are these: at 1 µM.
The target in assay [20] is Fibroblast growth factor receptor 4 (Homo sapiens) (UniProt P22455). The conditions noted are these: at 0.1 µM.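 Further: values are mean percent inhibition of FGFR4.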
Fibroblast growth factor receptor 4 (Homo sapiens), sequence (P22455 22-802 limits assumed): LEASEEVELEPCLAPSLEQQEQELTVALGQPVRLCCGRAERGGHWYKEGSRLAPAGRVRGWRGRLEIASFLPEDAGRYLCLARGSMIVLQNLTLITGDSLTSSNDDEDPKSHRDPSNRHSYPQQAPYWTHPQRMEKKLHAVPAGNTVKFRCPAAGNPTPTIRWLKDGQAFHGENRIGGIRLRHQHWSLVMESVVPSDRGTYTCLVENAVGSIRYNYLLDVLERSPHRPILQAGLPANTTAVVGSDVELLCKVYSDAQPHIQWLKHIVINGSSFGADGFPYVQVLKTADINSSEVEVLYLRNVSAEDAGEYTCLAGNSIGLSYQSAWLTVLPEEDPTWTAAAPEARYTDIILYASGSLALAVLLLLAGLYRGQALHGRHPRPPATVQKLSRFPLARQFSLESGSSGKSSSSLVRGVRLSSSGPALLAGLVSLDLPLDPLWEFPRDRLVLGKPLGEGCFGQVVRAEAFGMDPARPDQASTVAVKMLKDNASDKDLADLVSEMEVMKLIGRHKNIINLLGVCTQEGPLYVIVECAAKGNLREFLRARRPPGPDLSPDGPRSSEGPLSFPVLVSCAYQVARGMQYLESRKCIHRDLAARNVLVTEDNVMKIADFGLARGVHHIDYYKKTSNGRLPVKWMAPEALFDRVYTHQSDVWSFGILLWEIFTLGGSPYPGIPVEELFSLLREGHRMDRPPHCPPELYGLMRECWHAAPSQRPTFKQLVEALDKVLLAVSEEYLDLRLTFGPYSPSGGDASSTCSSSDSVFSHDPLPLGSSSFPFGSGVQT

Receptor tyrosine-protein kinase erbB-2 (Homo sapiens), sequence (P04626 whole entry): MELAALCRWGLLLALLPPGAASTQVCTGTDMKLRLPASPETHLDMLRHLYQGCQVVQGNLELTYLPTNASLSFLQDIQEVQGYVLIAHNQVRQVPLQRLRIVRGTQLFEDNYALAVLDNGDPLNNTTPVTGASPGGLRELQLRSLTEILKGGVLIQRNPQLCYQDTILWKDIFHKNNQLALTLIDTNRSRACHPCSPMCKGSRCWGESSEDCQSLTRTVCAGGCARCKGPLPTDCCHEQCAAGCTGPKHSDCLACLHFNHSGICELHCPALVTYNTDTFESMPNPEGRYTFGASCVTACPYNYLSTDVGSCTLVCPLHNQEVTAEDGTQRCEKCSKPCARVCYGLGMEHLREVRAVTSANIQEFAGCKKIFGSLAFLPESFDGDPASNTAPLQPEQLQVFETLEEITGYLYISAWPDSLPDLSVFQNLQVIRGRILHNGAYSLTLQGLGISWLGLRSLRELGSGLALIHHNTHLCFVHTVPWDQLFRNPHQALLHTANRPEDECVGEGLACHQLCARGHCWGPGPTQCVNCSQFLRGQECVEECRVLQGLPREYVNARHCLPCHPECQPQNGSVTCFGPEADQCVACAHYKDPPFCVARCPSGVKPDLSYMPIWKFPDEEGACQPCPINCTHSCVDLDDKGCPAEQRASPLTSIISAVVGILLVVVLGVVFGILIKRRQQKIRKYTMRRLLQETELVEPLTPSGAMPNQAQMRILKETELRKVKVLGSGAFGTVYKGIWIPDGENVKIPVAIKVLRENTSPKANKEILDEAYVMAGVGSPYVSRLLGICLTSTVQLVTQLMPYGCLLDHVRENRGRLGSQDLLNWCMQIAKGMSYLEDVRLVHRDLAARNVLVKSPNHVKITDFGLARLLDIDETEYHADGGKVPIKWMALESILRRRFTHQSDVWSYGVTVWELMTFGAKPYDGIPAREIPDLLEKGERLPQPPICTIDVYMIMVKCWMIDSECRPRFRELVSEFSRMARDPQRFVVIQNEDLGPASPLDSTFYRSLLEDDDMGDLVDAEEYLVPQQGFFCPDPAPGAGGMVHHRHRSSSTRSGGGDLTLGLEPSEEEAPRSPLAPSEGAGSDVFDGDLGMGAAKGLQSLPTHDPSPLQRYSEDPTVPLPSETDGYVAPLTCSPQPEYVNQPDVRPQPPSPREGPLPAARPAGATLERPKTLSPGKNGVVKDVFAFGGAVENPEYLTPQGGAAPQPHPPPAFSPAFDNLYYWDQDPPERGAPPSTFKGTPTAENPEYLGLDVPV
Fibroblast growth factor receptor 1 (Homo sapiens), sequence (P11362 22-822 limits assumed): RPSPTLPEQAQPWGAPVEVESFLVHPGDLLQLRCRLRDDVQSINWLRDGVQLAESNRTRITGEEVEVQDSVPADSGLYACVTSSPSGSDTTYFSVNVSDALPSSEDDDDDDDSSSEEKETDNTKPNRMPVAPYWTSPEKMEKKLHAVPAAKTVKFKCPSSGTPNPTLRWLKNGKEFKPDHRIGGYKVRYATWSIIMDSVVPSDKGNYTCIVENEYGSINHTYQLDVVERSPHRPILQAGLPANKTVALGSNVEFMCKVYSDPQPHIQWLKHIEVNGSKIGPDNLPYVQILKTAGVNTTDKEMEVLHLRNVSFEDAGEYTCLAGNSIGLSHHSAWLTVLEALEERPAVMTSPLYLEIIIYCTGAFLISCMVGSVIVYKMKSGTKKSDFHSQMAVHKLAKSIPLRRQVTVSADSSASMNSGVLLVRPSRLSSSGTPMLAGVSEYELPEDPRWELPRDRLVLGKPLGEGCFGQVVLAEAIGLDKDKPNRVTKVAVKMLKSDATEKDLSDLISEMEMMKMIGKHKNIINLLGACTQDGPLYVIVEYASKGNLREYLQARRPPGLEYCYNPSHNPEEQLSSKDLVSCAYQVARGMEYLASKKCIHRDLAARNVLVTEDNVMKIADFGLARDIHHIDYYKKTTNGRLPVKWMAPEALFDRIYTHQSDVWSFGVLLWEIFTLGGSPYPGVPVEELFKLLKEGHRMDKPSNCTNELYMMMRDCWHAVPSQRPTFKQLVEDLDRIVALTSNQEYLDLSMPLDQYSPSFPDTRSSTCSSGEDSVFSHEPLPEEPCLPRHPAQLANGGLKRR
Fibroblast growth factor receptor 2 (Homo sapiens), sequence (P21802 22-821 limits assumed): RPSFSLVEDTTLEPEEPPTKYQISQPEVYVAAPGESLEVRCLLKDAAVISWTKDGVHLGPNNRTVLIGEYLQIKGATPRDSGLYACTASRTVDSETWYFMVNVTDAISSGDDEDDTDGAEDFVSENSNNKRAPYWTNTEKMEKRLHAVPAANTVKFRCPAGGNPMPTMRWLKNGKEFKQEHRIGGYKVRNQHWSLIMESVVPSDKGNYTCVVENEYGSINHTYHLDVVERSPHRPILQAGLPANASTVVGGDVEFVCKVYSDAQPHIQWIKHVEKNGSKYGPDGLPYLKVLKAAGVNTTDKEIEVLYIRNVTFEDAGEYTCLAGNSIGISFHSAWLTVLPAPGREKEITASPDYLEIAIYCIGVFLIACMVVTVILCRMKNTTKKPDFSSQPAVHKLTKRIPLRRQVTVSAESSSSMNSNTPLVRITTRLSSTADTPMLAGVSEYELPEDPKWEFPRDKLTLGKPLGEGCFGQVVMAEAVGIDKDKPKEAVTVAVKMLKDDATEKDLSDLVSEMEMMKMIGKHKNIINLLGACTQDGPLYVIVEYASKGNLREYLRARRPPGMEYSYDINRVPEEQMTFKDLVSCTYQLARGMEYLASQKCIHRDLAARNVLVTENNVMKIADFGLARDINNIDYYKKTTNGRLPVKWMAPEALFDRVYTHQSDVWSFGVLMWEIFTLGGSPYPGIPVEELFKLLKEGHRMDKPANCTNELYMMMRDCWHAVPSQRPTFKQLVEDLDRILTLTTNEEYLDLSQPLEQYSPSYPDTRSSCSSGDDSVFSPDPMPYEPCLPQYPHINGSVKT
Tyrosine-protein kinase Fes/Fps (Homo sapiens), sequence (P07332 whole entry): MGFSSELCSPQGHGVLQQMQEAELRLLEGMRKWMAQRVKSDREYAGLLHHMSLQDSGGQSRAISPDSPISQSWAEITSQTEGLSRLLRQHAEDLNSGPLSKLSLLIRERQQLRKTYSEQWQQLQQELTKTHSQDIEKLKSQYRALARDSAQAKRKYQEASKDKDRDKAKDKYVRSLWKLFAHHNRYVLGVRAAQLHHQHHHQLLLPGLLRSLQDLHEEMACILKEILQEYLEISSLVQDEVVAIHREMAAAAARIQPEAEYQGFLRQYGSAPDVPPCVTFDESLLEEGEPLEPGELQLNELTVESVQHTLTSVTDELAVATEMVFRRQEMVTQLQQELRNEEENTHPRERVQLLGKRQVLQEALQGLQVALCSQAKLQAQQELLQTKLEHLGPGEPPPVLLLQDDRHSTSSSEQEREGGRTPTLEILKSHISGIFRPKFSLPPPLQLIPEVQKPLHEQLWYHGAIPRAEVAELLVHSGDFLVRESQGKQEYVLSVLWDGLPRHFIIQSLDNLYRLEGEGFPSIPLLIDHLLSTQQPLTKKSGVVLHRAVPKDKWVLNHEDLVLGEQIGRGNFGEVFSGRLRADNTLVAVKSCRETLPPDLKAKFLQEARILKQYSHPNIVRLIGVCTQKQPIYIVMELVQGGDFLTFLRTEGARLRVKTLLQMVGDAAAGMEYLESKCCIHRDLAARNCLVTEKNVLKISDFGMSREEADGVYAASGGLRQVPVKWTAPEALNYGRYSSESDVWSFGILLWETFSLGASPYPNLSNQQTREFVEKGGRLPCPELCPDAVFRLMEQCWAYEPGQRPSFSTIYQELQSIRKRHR

The inhibition is the drop in the measured response relative to a control, in per cent. Turning to `COc1cc(Nc2ncc3c(C)nc(-c4cccc(C(F)(F)F)c4)n3n2)cc(OC)c1OC`, the inhibition amounted to 57.1% in [1]; 6.46% in assay [2]; 3.53% in assay [3]; 5.85% in [4]; 31.1% in [5]; 0.82% in [6]. Moreover, the inhibition in [7] stood at 3.68%; in assay [8], 5.34%; in assay [9] it was 8.32%; in assay [10] it was 3.27%; in assay [11], 16.6%; in assay [12], 2.74%. Further, the inhibition in assay [13] was 4.66%; in assay [14], 0.79%; in [15] it was 3.96%; in [16], 1.87%; in assay [17], 10.6%; in [18] it was 3.25%. For the same compound, the inhibition in assay [19] is 4.79%; in assay [20] it was 0.66%.
In the case of `Fc1ccc(-c2ncn(C3CCNCC3)c2-c2ccnc(Oc3ccc(Oc4ccccc4)cc3)n2)cc1`, the inhibition in [1] is 7.3%; in [2], 4.75%; in assay [3], 2.76%; in assay [4], 2.74%; in [5] it was 2.19%; in [6], 3.95%. Moreover, the inhibition in assay [7] was 2.11%; in assay [8] it was 6.47%; in assay [9], 9.01%; in assay [10] it was 1.51%; in assay [11], 5.54%; in [12], 3.48%. In addition, the inhibition was found to be 4.42% in assay [13]; 6.98% in [14]; 2.81% in [15]; 6.96% in [16]; 5.56% in [17]; 7.61% in assay [18]. The inhibition is 5.27% in assay [19] and -7.37% in assay [20].
`Fc1ccc(-c2ncn(C3CCNCC3)c2-c2ccnc(Oc3ccc4c(c3)OCO4)n2)cc1`: the inhibition in [1] is 16.5%; in assay [2] it was 5.97%; in assay [3], 3.71%; in [4], 1.53%; in assay [5] it was 3.9%; in [6], -0.35%. The inhibition in [7] was determined as 12%; in assay [8], 10.6%; in [9] it was 19.3%; in [10], 6.11%; in assay [11] it was 10.4%; in assay [12], 4.19%. Further, the inhibition in [13] amounted to 3.36%; in [14], 3.51%; in assay [15], 11.8%; in assay [16], 6.16%; in assay [17], 12%; in [18], 6.95%. Further, in [19], the inhibition came out at 9.41%.
As for `Cc1nnc(-c2ccc(C)c(-c3ccc(C(=O)NCc4ccc(Cl)cc4)cc3)c2)o1`, the inhibition in [1] was 2.23%; in assay [2], 1.15%; in [3], -1.34%; in assay [4], -0.5%; in assay [5], -2.62%; in assay [6] it was 5.39%. In addition, the inhibition in assay [7] stood at 4.99%; in assay [8], 3.42%; in [9], 7.48%; in [10], 3.34%; in [11], 3.71%; in assay [12] it was 2.32%. Moreover, the inhibition was 1.83% in [13]; -2.72% in assay [14]; -1.85% in assay [15]; 0.07% in assay [16]; 11.1% in [17]; 1.78% in assay [18]. Further, in [19], the inhibition was -1.81%.
Regarding `NCc1ccc(-n2c(-c3nonc3N)nc3cnccc32)cc1`, the inhibition in [1] is 8.48%; in assay [2] it was 7.61%; in assay [3], 3.86%; in assay [4], 2.23%; in [5], 1.42%; in assay [6] it was 2.39%. Moreover, the inhibition in assay [7] came to 2.56%; in assay [8] it was 16.3%; in assay [9], 18%; in assay [10], 3.01%; in assay [11], 5.77%; in assay [12] it was 12.8%. Further, the inhibition was 13% in assay [13]; 4.07% in assay [14]; 6.76% in assay [15]; 6.5% in assay [16]; 9.9% in assay [17]; 9.59% in [18]. Further, the inhibition in assay [19] is 6.14%; in assay [20], -4.29%.
As for `COc1cc2ncn(-c3cc(OCCc4ccccc4)c(C(N)=O)s3)c2cc1OC`, the inhibition came out at 6.52% in [1]; 2.67% in assay [2]; 2.11% in assay [3]; 2.03% in assay [4]; 2.56% in assay [5]; 2.58% in [6]. Moreover, the inhibition came out at 2.47% in [7]; 13.8% in [8]; 13.1% in assay [9]; 4.91% in assay [10]; 1.49% in [11]; 1.6% in assay [12]. The inhibition in [13] came to 1.71%; in [14], 14.8%; in [15], 2.62%; in assay [16], 1.97%; in assay [17], 3.63%; in [18], 2.83%. Besides, the values for the inhibition in [19] and in assay [20] were 2.85% and -0.14%, respectively.
Take `CCc1cccc(CC)c1/C=C/c1cncc(C(=O)NC)c1`: the inhibition worked out at 11.1% in assay [1]; 3.73% in assay [2]; 2.63% in assay [3]; 1.12% in assay [4]; 1.84% in assay [5]; 0.13% in [6]. Moreover, the inhibition in assay [7] was -1.35%; in assay [8], 12.1%; in assay [9] it was 14.1%; in assay [10] it was 1.86%; in [11], 1.64%; in [12] it was 2.16%. Moreover, the inhibition in [13] stood at 2.33%; in assay [14] it was 5.4%; in assay [15] it was 11.8%; in [16], 5.9%; in [17], 9.23%; in [18], 6.74%. Also, the inhibition in assay [19] was 9.45%; in assay [20], -1.16%.
